Molecules are shown by their SMILES.

For test [1], the target named is Protein kinase C gamma type (Homo sapiens) (UniProt P05129). The conditions noted are these: at 1 µM.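 Note: each value is an averaged percent inhibition of the enzyme.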
In test [2] the target is T1, Protein kinase C iota type (Homo sapiens) (UniProt P41743).
T1 sequence (whole entry): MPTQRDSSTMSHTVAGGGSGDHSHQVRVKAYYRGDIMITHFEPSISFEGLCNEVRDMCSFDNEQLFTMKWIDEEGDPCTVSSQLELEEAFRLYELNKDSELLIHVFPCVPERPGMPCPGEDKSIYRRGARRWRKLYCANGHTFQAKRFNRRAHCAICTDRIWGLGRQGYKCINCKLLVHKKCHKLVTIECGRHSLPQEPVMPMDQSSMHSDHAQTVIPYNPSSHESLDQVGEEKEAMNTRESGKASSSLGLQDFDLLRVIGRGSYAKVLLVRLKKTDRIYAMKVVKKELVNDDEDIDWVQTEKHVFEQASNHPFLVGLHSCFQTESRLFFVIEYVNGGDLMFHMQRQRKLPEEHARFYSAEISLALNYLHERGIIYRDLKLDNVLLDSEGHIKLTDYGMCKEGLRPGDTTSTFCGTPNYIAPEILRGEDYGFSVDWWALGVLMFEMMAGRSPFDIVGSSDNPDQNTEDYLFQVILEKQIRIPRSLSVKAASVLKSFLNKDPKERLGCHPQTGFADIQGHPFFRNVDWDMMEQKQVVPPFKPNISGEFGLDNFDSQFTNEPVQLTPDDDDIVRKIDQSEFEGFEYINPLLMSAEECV
The conditions noted are these: at 0.1 µM.

Test [3] concerns the target T1, Protein kinase C iota type (Homo sapiens). The conditions noted are these: at 1 µM.
For test [4], the target named is Protein kinase C theta type (Homo sapiens) (UniProt Q04759). The conditions noted are these: at 0.1 µM.
Protein kinase C theta type (Homo sapiens), sequence (Q04759 whole entry, looked up): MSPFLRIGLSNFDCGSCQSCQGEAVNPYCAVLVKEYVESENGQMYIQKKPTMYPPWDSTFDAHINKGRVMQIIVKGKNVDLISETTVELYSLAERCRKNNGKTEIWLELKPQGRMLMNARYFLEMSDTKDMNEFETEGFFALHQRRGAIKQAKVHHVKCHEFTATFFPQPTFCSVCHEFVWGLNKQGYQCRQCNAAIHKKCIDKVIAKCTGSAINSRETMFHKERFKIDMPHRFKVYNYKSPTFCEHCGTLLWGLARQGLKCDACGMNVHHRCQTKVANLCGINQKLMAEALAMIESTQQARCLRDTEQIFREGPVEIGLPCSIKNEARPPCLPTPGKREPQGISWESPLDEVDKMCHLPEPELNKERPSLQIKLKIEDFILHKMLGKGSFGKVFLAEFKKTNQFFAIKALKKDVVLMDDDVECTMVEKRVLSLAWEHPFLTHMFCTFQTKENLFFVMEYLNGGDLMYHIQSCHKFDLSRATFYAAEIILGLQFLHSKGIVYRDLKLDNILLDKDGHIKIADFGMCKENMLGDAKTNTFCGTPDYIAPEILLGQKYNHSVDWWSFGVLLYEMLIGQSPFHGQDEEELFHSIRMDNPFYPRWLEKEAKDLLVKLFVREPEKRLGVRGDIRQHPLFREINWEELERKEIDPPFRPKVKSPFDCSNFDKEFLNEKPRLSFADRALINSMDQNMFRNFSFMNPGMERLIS
For test [5] the target is unchanged. The conditions noted are these: at 1 µM.
Test [6] addresses Protein kinase C beta type (Homo sapiens) (UniProt P05771). The conditions noted are these: at 0.1 µM.
Test [7] shares this target. To be noted: at 1 µM.
The target in test [8] is T2, Serine/threonine-protein kinase D1 (Homo sapiens) (UniProt Q15139).
T2 sequence (whole entry): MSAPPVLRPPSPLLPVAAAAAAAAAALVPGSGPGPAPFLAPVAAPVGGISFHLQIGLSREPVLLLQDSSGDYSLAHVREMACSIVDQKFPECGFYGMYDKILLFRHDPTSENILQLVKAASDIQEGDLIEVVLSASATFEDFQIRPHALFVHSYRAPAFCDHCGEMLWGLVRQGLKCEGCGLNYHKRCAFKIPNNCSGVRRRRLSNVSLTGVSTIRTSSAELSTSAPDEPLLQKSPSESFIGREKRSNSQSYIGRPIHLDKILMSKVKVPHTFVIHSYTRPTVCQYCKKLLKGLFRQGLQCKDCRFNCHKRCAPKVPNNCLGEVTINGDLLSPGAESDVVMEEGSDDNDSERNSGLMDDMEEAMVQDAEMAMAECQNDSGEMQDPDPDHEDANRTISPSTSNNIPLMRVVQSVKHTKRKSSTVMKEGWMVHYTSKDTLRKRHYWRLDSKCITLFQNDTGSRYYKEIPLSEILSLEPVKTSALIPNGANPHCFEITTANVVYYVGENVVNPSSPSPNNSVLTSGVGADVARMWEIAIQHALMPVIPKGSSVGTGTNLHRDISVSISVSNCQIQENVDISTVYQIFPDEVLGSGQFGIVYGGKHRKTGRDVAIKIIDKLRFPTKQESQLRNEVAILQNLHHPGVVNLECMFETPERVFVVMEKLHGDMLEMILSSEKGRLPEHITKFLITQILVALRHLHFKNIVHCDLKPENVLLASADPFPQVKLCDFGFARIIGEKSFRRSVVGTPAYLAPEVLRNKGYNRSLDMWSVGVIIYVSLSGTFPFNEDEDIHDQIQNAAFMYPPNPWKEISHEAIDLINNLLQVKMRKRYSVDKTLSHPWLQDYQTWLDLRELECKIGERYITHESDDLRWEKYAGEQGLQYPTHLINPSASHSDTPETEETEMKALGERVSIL
The conditions noted are these: at 0.1 µM.

Test [9] has as its target T2, Serine/threonine-protein kinase D1 (Homo sapiens). The conditions noted are these: at 1 µM.
Test [10] addresses T3, Serine/threonine-protein kinase D2 (Homo sapiens) (UniProt Q9BZL6).
T3 sequence (whole entry): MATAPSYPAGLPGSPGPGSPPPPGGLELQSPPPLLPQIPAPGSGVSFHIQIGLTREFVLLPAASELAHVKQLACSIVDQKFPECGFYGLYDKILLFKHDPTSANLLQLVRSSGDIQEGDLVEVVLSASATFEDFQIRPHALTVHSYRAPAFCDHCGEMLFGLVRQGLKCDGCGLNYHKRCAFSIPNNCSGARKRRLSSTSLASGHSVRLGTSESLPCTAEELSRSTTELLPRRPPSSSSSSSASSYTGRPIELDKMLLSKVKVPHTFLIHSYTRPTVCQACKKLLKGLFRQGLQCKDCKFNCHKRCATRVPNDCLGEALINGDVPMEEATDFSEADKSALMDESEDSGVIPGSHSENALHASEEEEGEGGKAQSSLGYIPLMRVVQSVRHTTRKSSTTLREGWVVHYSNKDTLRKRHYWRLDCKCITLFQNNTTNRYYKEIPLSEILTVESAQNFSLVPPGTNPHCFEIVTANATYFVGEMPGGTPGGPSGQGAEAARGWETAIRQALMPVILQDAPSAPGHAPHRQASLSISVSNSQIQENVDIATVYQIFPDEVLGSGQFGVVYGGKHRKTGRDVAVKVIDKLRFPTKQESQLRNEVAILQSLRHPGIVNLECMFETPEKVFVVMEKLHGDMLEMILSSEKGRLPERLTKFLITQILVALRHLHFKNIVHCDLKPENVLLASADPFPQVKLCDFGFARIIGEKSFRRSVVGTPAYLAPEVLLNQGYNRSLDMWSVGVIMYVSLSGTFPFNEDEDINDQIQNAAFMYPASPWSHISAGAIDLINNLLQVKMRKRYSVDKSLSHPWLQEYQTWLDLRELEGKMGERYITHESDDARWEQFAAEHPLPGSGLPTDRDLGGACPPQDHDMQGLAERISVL
To be noted: at 0.1 µM.

Test [11] deals with T3, Serine/threonine-protein kinase D2 (Homo sapiens). To be noted: at 1 µM.
Test [12] deals with T4, Serine/threonine-protein kinase D3 (Homo sapiens) (UniProt O94806).
T4 sequence (whole entry): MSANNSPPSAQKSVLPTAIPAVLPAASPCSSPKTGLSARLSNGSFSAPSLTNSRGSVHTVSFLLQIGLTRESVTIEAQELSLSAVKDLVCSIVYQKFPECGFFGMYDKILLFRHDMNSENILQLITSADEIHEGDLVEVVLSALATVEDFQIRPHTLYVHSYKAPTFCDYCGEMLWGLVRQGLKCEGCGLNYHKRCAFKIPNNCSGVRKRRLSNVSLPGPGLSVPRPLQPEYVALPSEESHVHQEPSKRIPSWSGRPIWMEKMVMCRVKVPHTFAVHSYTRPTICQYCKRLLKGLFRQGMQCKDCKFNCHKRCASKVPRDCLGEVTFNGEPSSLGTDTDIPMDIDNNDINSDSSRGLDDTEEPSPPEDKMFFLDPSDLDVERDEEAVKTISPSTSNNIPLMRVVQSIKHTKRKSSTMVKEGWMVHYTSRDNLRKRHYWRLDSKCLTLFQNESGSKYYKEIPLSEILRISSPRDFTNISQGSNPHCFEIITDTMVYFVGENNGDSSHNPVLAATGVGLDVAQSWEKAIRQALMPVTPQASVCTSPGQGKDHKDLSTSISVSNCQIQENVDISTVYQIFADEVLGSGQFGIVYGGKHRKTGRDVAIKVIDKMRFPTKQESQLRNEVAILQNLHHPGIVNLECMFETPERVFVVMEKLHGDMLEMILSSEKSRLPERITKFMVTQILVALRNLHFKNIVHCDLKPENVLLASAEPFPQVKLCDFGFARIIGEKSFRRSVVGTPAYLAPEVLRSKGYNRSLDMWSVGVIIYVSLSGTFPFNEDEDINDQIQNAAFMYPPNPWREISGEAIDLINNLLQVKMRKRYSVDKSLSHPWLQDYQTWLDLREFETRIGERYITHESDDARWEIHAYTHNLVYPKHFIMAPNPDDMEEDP
To be noted: at 0.1 µM.

Test [13] addresses T4, Serine/threonine-protein kinase D3 (Homo sapiens). The conditions noted are these: at 1 µM.
The target of test [14] is T5, cGMP-dependent protein kinase 1 (Homo sapiens) (UniProt Q13976).
T5 sequence (whole entry): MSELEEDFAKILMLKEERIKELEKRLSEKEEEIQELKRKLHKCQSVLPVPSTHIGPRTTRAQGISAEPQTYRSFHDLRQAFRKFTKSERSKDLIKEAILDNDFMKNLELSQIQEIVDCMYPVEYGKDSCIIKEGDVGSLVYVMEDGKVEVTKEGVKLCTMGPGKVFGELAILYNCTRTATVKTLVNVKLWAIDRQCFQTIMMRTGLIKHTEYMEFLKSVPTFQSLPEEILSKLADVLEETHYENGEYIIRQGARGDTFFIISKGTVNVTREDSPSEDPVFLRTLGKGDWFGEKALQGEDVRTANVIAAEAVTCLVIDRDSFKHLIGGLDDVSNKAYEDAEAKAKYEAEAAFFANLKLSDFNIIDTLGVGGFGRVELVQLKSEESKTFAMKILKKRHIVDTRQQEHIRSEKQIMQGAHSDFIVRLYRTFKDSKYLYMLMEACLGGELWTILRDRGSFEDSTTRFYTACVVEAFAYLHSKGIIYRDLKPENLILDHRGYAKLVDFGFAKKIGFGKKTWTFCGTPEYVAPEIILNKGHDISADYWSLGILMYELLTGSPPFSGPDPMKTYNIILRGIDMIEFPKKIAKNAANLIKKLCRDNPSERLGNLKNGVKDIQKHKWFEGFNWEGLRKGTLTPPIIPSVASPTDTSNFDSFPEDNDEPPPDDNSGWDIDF
The conditions noted are these: at 0.1 µM.

Test [15] deals with T5, cGMP-dependent protein kinase 1 (Homo sapiens). The conditions noted are these: at 1 µM.
Test [16] deals with T6, cGMP-dependent protein kinase 2 (Homo sapiens) (UniProt Q13237).
T6 sequence (whole entry): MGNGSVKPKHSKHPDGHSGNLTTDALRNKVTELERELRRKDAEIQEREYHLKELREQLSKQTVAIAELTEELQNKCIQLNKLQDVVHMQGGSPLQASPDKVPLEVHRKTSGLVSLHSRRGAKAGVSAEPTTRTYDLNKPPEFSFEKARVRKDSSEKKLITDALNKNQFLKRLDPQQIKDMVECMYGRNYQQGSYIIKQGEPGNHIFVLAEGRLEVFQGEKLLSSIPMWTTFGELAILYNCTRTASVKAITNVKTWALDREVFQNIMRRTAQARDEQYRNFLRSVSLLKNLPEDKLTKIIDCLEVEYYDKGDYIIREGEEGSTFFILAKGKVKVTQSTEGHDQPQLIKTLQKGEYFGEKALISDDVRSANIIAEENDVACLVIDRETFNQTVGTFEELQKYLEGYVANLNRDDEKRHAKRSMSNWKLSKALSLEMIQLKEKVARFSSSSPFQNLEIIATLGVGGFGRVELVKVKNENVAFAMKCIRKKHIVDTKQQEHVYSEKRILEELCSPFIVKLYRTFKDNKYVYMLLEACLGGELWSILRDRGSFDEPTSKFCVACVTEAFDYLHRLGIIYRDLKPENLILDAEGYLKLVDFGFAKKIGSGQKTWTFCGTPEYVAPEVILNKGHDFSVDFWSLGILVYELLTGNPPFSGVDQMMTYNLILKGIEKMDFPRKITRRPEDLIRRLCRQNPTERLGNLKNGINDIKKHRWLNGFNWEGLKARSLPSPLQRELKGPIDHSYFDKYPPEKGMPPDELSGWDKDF
The conditions noted are these: at 0.1 µM.

In test [17] the target is T6, cGMP-dependent protein kinase 2 (Homo sapiens). To be noted: at 1 µM.
In test [18] the target is T7, cAMP-dependent protein kinase catalytic subunit PRKX (Homo sapiens) (UniProt P51817).
T7 sequence (whole entry): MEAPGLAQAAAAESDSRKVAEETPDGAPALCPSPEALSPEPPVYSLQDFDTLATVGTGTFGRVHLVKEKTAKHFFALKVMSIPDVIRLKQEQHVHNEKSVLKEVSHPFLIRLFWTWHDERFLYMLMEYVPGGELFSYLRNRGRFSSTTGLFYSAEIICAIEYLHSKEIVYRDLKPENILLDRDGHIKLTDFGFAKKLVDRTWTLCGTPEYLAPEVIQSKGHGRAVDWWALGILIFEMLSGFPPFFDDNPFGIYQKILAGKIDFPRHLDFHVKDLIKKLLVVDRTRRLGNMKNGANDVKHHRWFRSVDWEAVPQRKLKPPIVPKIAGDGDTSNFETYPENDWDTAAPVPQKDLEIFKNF
To be noted: at 0.1 µM.

Test [19] addresses T7, cAMP-dependent protein kinase catalytic subunit PRKX (Homo sapiens). The conditions noted are these: at 1 µM.
Test [20] concerns the target Rho-associated protein kinase 1 (Homo sapiens) (UniProt Q13464). To be noted: at 0.1 µM.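 Note: values are mean percent inhibition of ROCK1.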

Protein kinase C beta type (Homo sapiens), sequence (P05771 2-671 limits assumed): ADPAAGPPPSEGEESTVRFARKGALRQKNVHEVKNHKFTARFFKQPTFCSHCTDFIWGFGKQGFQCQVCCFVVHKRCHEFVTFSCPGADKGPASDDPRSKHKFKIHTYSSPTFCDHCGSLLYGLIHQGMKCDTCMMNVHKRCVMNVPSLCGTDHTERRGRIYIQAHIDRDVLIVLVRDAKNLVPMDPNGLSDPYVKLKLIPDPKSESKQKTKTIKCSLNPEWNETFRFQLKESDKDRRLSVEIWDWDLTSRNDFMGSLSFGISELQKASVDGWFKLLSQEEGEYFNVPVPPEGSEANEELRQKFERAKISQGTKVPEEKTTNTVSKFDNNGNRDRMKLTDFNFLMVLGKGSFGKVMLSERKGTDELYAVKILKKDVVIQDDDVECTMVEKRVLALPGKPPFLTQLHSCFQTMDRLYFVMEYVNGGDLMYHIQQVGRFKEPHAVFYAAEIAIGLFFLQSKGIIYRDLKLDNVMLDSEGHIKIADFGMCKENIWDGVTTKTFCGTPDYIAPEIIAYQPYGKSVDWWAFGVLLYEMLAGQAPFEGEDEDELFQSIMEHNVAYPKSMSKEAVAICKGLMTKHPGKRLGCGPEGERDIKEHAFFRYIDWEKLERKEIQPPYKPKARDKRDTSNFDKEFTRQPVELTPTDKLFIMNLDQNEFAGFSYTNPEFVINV
Rho-associated protein kinase 1 (Homo sapiens), sequence (Q13464 2-1354 limits assumed): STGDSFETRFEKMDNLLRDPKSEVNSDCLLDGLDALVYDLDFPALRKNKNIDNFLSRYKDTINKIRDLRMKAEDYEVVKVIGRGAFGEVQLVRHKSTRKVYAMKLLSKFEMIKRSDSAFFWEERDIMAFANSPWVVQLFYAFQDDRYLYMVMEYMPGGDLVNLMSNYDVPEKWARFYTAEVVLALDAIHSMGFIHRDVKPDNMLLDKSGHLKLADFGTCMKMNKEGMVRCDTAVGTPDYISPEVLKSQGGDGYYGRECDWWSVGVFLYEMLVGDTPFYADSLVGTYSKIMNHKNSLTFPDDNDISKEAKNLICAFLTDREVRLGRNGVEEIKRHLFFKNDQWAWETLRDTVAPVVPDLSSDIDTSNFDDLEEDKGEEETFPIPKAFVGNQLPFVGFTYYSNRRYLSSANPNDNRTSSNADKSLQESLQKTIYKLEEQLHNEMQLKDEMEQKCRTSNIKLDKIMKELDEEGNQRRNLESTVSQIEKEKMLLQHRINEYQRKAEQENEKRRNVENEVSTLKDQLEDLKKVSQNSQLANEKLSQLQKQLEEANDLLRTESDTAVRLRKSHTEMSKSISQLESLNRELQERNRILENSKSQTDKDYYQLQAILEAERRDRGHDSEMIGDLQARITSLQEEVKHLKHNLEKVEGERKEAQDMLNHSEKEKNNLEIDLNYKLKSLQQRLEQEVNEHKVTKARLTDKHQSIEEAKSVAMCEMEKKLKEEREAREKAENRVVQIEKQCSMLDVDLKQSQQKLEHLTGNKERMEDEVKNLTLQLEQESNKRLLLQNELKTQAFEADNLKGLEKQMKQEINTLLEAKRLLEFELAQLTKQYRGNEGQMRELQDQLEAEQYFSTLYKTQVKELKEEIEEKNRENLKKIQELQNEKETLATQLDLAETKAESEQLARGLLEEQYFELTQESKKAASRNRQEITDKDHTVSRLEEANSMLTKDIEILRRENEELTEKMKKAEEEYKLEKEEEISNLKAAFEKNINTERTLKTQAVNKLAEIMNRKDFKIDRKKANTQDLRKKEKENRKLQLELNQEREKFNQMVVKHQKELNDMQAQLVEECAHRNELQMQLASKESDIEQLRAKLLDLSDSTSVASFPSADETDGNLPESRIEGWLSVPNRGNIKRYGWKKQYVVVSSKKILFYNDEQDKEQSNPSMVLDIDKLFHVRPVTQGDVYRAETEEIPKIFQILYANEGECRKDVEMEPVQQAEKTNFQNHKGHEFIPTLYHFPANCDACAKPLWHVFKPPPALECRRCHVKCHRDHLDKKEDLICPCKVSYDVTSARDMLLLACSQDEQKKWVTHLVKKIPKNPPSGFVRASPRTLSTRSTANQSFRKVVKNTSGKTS

In general, inhibition refers to how much of the control response was suppressed. Lower therefore signals little suppression. For `O=C1Nc2ccc(I)cc2C1=Cc1cc(Br)c(O)c(Br)c1`, the inhibition came to 2.63% in [1]; 0.72% in [2]; 1.75% in [3]; 1.74% in [4]; 2.5% in test [5]; 0.99% in test [6]. The inhibition in test [7] was 1.87%; in [8] it was 3.52%; in [9] it was 4.76%; in [10], 2.97%; in test [11], 1.24%; in test [12], 3.73%. Besides, the inhibition was 3.16% in test [13]; 3.82% in test [14]; 5.76% in [15]; 2.47% in [16]; 6.45% in [17]; 0.49% in test [18]. Besides, the inhibition was 2.04% in test [19] and 2.76% in [20].

Values taken from ChEMBL document CHEMBL1961873, “Compounds: GSK PKIS; Assays: Nanosyn kinase panel” (2012).
